Assay results: PubChem BioAssay AID763 (NMMLSC, 2007)
Calls of active or inactive are those of the source. No rule for the calls is given here.

These molecules were tested against fMet-Leu-Phe receptor (Homo sapiens) (UniProt P21462) (assay: FPR1 fluorescent ligand binding inhibitors, SAR follow-up, selectivity assay for FPRL1 ligand SAR project, cell-based, single concentration (AID 763)). Settings: FPR1-expressing cells, active compounds read high; at 5.4 µM unless noted.
fMet-Leu-Phe receptor (Homo sapiens), sequence (P21462 whole entry, looked up): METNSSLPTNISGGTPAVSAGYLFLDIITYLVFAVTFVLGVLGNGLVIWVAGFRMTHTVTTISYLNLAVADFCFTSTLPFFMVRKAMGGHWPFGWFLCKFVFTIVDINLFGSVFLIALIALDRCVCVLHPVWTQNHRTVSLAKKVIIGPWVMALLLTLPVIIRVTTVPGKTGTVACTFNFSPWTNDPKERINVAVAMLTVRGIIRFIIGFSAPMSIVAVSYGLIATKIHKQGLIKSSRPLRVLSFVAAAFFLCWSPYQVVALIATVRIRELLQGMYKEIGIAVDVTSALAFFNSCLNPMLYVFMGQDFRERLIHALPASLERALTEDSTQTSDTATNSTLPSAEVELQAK
For COc1ccccc1-c1cc(C(F)(F)F)nc(N2CCN(c3ccccc3OC)CC2)n1, the inhibition was -2.2% [at 5 µM] (inactive).
For CC(C)(C)OC(=O)N1CCN(c2nc(-c3ccccc3)c3ccccc3n2)CC1, the inhibition was -1.7% [at 5.7 µM] (inactive).
Cc1ccc2nc(N3CCN(c4ccccc4)CC3)nc(-c3ccccc3)c2c1 was tested, and the inhibition was 0.6% [at 5.8 µM] (inactive).
With COc1ccccc1-c1cc(C(F)(F)F)nc(N2CCN(c3ccccc3)CC2)n1 the inhibition was -10.8% (inactive).
For Brc1ccc2nc(N3CCN(c4ccccc4)CC3)nc(-c3ccccc3)c2c1, the inhibition was 0.6% [at 5 µM] (inactive).
In the case of Cc1c(-c2cccc(NC(=O)C(C)(C)C)c2)nc2ncccn12, the inhibition was 4.9% [at 7.2 µM] (inactive).
COc1ccc(-c2cn3cccnc3n2)cc1NC(=O)CSCc1ccccc1 was tested, and the inhibition was -0.7% [at 5.5 µM] (inactive).
For O=C(O)/C=C\C(=O)N1CCN(c2nc(-c3ccccc3)c3cc(Br)ccc3n2)CC1, the inhibition was -5.7% [at 4.8 µM] (inactive).
In the case of COc1ccc(-c2cn3cccnc3n2)cc1NC(=O)c1cccc(Cl)c1, the inhibition was 3.4% [at 5.9 µM] (inactive).
For CCOc1cc(C(=O)Nc2cc(-c3cn4cccnc4n3)ccc2OC)cc(OCC)c1OCC, the inhibition was 0% [at 4.7 µM] (inactive).
For COc1ccc(-c2cn3cccnc3n2)cc1NC(=O)c1ccccc1Br, the inhibition was 0.1% [at 5.3 µM] (inactive).
For COc1ccc(-c2cn3cccnc3n2)cc1NC(=O)c1ccc(C(F)(F)F)cc1, the inhibition was 3.7% (inactive).
In the case of COc1ccc(C2CC(=O)c3cnc(N4CCN(Cc5ccc6c(c5)OCO6)CC4)nc3C2)c(OC)c1 (stereo not drawn), the inhibition was -4.7% [at 4.4 µM] (inactive).
